Assay results published in the supplement of paper PMC11732987, “Enantioselective OTUD7B fragment discovery through chemoproteomics screening and high-throughput optimisation” (Communications Chemistry, 2025).

Assays:
Assay in all cases: log2 ratio of Biotin-Ahx-Ub-VS probe labelling (fragment/DMSO); higher = less target engagement (more negative = stronger competition), active = hit call of the paper (q ≤ 0.05, log2 ratio ≤ -1)
Conditions in all cases: compound concentration: 200 uM; treatment time: 3 h
USP19 = target: T1, USP19 (UniProt O94966)
T1 sequence (whole entry): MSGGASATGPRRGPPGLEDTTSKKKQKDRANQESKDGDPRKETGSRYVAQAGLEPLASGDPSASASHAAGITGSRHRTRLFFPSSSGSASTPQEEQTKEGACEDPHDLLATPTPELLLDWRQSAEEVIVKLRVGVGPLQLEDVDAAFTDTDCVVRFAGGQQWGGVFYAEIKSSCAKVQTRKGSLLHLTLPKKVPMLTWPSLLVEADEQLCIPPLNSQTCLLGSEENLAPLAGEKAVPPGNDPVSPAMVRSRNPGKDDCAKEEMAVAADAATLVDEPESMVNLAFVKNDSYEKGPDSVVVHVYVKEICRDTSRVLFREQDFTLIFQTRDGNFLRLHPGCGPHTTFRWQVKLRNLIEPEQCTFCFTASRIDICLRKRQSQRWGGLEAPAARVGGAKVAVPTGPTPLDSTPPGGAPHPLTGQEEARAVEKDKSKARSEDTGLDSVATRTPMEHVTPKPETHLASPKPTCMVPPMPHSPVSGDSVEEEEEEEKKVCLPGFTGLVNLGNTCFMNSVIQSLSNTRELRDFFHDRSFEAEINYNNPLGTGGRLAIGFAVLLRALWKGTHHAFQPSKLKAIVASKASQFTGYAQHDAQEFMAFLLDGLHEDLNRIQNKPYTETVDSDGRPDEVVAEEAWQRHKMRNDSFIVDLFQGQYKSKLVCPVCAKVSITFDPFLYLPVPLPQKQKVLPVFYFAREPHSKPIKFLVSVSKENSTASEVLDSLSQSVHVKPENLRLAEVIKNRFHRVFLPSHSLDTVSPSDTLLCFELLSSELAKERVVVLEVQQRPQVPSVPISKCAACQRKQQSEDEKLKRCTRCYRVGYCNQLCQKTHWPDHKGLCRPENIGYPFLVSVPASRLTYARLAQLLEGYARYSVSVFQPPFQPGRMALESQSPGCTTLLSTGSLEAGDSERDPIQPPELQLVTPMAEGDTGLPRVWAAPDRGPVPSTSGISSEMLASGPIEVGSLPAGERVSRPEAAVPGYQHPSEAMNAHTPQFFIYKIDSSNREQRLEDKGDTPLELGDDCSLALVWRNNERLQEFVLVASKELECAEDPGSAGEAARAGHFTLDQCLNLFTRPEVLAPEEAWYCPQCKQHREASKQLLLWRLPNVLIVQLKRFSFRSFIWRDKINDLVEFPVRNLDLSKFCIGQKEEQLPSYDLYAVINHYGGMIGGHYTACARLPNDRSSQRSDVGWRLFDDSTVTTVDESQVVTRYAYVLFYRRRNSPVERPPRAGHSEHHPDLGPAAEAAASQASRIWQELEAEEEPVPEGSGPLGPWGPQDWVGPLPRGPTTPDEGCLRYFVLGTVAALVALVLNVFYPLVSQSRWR
In short: (§1)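 Global-median-normalised Spectronaut label-free quantities were compared by unpaired t-test, and values are average log2 ratios of fragment over vehicle. Only proteins with ≥2 unique peptides were used. HEK293T lysate (495 µg per sample) was treated in triplicate with fragment at 200 µM or vehicle for 3 h and then with Biotin-Ahx-Ub-VS at 0.5 µM final for 1 h. Labelled DUBs were then NeutrAvidin-enriched, digested with LysC and trypsin, and run by diaPASEF LC-MS/MS.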

USP22 = target: T2, USP22 (UniProt Q9UPT9)
T2 sequence (whole entry): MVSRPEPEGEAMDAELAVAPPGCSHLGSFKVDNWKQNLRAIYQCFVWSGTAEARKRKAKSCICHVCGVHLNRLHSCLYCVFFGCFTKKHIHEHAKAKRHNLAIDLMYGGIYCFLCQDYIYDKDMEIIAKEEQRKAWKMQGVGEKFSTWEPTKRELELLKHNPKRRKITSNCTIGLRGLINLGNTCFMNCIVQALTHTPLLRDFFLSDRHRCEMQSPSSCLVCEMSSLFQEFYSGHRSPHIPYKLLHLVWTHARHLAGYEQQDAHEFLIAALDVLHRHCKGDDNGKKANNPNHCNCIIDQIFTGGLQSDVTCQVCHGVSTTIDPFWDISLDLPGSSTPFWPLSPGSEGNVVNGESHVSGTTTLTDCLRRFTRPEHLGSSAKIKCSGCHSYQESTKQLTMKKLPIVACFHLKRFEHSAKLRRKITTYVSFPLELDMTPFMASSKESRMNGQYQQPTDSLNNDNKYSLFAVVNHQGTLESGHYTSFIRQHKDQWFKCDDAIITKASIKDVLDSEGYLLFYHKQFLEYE
In short: as §1

USP24 = USP24 (UniProt Q9UPU5)
Chain of USP24 (Q9UPU5 whole entry): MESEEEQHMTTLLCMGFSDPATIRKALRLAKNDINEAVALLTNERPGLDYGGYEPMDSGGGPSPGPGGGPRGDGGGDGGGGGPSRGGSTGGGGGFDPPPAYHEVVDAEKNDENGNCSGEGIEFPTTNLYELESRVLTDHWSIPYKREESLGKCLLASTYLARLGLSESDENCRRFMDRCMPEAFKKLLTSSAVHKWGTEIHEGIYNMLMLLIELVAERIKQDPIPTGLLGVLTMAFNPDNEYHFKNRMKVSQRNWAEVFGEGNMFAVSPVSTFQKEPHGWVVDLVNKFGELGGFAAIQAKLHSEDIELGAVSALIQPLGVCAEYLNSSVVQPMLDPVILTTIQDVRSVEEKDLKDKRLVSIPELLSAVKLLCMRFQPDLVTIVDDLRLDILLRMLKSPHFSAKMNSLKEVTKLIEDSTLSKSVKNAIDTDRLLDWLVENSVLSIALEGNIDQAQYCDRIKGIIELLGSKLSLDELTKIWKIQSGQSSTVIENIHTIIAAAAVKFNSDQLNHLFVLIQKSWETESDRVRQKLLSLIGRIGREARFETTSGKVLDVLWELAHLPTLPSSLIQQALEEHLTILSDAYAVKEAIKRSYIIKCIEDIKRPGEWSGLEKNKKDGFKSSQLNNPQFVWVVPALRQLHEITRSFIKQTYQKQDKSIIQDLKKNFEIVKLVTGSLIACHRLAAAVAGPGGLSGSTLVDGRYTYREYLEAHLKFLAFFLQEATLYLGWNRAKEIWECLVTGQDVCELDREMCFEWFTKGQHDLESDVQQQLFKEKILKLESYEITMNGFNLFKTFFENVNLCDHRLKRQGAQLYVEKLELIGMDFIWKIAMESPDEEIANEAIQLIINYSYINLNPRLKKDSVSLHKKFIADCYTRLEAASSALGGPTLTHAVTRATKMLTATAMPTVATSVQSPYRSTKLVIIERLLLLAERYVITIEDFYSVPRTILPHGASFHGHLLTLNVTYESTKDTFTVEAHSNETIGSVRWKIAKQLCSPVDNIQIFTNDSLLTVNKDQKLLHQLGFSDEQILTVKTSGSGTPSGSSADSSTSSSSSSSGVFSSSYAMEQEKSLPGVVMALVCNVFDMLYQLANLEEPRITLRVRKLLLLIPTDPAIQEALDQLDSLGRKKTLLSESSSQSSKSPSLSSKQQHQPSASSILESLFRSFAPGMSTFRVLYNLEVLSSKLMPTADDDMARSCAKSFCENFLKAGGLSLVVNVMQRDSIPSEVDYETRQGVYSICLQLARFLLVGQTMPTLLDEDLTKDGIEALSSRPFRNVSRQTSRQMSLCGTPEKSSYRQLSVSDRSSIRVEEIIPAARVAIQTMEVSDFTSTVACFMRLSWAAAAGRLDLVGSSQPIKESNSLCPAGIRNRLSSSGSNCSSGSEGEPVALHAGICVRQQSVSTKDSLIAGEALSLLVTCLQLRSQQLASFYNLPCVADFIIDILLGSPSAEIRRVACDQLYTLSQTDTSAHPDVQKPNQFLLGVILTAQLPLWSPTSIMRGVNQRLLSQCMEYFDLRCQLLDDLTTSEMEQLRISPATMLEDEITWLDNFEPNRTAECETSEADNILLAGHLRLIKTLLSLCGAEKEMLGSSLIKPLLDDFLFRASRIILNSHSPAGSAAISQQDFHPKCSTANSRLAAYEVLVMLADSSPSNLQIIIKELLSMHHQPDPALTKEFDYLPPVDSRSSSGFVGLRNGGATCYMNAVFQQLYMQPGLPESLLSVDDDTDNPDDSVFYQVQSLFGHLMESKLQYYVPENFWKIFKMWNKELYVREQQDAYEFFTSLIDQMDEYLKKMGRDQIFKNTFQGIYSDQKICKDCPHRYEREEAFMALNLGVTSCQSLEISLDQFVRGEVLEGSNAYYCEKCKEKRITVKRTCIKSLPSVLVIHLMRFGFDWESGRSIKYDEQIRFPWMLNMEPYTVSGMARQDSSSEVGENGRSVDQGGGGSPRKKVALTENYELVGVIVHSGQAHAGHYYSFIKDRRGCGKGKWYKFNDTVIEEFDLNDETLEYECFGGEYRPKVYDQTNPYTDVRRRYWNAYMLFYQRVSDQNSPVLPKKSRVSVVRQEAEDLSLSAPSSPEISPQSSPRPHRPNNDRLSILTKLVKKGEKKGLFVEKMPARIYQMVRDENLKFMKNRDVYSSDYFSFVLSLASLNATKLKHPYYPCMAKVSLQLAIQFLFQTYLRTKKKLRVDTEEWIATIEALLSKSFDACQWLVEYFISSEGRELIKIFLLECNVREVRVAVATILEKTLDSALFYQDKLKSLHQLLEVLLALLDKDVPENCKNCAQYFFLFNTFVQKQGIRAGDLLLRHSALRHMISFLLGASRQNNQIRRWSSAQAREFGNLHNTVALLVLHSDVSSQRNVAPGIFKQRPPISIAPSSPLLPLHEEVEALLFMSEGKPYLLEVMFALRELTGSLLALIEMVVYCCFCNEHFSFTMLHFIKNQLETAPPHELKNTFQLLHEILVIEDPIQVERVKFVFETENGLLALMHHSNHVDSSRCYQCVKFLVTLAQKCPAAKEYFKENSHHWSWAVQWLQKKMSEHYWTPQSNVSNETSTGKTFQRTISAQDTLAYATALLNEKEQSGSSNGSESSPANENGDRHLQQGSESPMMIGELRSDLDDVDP
In short: as §1

USP25 = target: T3, USP25 (UniProt Q9UHP3)
T3 sequence (whole entry): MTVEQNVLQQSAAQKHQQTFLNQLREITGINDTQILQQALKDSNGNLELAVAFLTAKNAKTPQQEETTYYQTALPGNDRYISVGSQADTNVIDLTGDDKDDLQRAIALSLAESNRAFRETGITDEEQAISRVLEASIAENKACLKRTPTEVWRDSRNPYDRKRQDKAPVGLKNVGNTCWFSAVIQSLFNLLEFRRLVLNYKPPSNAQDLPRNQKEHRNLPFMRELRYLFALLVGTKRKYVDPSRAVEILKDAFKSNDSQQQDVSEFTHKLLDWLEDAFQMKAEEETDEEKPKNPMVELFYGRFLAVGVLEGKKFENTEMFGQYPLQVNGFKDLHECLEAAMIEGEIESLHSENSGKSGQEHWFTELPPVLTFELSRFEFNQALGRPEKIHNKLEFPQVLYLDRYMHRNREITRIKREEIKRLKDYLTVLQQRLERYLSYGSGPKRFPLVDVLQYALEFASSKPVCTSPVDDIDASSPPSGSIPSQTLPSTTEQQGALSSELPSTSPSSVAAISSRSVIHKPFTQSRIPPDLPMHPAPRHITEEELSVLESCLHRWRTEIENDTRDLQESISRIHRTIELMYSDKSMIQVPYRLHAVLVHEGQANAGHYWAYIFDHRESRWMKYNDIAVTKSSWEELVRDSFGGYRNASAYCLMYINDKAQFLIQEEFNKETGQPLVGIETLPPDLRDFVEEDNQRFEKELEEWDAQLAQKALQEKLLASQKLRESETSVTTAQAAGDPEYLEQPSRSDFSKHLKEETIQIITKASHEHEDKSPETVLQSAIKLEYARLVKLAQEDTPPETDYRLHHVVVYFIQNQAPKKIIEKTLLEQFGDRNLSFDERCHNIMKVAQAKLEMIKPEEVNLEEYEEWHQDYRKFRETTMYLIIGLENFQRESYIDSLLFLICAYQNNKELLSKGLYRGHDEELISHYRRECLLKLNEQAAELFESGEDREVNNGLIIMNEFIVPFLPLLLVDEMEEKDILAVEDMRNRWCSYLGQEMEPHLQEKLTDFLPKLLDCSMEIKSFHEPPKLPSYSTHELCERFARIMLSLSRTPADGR
In short: as §1

USP28 = target: T4, USP28 (UniProt Q96RU2)
T4 sequence (whole entry): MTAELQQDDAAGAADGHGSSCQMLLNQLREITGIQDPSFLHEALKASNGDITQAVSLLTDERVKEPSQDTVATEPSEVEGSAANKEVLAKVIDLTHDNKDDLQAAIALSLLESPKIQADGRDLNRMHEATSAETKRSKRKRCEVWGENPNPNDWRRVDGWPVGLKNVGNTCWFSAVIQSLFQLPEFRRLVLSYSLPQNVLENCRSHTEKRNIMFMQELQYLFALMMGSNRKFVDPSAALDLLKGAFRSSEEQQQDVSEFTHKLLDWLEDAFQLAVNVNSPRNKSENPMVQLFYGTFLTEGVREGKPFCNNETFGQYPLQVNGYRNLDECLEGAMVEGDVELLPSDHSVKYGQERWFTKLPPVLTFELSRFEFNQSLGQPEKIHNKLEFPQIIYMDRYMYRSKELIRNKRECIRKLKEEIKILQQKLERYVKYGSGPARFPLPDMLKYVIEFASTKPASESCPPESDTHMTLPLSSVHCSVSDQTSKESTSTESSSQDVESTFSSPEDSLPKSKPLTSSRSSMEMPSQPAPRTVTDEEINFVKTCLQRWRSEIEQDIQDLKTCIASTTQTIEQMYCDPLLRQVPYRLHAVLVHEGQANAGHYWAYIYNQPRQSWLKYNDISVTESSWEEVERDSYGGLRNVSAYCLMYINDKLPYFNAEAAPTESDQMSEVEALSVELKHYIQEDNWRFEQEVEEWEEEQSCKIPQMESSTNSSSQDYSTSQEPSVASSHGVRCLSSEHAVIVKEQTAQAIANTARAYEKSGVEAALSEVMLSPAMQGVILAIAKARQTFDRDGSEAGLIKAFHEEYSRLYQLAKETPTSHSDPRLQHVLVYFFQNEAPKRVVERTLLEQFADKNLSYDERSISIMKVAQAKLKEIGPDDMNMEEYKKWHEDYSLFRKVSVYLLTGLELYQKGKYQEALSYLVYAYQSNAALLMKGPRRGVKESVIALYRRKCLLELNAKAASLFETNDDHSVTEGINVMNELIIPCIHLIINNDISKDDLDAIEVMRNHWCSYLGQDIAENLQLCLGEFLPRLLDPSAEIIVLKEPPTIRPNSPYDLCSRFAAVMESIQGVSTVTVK
In short: as §1

Measured: log2 ratio of Biotin-Ahx-Ub-VS probe labelling

O=C(CCl)N1CCC(C(=O)N2CCCC2)CC1
inactive: USP19 -0.228 | USP22 0.0347 | USP24 -0.075 | USP25 -0.128 | USP28 -0.299
